# Laboratory results: ChEMBL document CHEMBL1961873, “Compounds: GSK PKIS; Assays: Nanosyn kinase panel” (2012)
# Columns and labels:
# [1] = molecular target: Tyrosine-protein kinase CSK (Homo sapiens) (UniProt P41240); conditions: at 1 µM;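 further: each value is an averaged inhibition reading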
# [2] = molecular target: T1, Discoidin domain-containing receptor 2 (Homo sapiens) (UniProt Q16832); conditions: at 0.1 µM
# T1 sequence (whole entry): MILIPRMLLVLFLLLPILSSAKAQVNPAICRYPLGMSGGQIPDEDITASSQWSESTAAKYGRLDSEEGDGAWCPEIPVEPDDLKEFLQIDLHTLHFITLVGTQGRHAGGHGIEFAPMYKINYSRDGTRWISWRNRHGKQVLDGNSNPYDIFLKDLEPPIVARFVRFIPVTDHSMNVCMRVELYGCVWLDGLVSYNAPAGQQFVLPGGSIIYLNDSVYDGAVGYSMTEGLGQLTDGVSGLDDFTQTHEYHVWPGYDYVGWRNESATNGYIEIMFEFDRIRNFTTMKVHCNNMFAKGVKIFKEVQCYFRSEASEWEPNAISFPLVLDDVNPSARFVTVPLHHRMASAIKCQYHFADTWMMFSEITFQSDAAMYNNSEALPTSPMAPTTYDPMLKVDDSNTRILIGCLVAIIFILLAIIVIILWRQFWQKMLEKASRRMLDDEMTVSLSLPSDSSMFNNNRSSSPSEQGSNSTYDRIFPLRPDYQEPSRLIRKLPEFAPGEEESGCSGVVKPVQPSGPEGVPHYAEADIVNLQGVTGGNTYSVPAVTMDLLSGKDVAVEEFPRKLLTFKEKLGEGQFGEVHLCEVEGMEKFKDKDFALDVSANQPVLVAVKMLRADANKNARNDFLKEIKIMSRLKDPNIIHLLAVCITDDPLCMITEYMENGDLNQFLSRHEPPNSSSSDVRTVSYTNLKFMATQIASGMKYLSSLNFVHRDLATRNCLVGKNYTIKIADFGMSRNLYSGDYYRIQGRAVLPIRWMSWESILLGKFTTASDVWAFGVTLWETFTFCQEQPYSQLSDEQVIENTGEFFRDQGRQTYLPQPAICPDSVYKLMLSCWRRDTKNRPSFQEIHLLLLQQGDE
# [3] = molecular target: T1, Discoidin domain-containing receptor 2 (Homo sapiens); conditions: at 1 µM
# [4] = molecular target: Epidermal growth factor receptor (Homo sapiens) (UniProt P00533); conditions: at 0.1 µM
# [5] = molecular target: Epidermal growth factor receptor (Homo sapiens) (UniProt P00533); conditions: at 1 µM
# [6] = test system: Epidermal growth factor receptor (Homo sapiens), P00533 [L858R]; conditions: at 0.1 µM
# [7] = test system: Epidermal growth factor receptor (Homo sapiens), P00533 [L858R]; conditions: at 1 µM
# [8] = test system: Epidermal growth factor receptor (Homo sapiens), P00533 [L861Q]; conditions: at 0.1 µM
# [9] = test system: Epidermal growth factor receptor (Homo sapiens), P00533 [L861Q]; conditions: at 1 µM
# [10] = test system: Epidermal growth factor receptor (Homo sapiens), P00533 [T790M]; conditions: at 0.1 µM
# Chain of Epidermal growth factor receptor (Homo sapiens), P00533 [T790M] (P00533 whole entry T790M): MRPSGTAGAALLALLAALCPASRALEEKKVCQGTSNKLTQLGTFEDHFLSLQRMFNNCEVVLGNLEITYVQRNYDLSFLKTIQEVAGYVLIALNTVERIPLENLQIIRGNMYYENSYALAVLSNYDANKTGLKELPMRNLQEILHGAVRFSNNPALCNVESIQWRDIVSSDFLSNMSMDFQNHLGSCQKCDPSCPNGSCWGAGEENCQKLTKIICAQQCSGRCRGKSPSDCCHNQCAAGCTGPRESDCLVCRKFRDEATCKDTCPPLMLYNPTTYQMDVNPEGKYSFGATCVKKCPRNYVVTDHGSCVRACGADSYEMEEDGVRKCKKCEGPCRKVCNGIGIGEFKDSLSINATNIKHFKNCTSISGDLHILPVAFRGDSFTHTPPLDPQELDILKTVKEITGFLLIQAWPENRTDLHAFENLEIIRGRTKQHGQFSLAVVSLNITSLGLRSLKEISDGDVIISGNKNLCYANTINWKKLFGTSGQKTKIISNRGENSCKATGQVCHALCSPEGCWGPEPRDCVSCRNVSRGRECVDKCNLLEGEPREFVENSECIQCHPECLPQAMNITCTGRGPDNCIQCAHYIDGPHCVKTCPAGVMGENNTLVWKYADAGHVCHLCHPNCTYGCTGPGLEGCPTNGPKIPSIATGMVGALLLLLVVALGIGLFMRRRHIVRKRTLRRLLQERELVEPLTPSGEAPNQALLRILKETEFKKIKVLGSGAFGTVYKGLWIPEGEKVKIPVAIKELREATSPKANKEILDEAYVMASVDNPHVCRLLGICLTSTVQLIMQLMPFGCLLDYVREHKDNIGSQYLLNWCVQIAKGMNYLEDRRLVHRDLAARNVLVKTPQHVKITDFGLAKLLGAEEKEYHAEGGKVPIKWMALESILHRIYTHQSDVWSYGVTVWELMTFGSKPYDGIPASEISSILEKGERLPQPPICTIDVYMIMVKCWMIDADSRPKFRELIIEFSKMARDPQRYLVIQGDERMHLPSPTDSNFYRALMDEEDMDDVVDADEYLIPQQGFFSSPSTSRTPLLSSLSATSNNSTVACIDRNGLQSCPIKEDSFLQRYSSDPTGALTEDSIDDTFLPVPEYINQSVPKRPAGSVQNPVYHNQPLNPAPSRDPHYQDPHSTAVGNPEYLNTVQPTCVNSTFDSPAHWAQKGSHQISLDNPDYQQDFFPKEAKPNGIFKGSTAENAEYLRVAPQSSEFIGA
# Chain of Epidermal growth factor receptor (Homo sapiens) (P00533 whole entry): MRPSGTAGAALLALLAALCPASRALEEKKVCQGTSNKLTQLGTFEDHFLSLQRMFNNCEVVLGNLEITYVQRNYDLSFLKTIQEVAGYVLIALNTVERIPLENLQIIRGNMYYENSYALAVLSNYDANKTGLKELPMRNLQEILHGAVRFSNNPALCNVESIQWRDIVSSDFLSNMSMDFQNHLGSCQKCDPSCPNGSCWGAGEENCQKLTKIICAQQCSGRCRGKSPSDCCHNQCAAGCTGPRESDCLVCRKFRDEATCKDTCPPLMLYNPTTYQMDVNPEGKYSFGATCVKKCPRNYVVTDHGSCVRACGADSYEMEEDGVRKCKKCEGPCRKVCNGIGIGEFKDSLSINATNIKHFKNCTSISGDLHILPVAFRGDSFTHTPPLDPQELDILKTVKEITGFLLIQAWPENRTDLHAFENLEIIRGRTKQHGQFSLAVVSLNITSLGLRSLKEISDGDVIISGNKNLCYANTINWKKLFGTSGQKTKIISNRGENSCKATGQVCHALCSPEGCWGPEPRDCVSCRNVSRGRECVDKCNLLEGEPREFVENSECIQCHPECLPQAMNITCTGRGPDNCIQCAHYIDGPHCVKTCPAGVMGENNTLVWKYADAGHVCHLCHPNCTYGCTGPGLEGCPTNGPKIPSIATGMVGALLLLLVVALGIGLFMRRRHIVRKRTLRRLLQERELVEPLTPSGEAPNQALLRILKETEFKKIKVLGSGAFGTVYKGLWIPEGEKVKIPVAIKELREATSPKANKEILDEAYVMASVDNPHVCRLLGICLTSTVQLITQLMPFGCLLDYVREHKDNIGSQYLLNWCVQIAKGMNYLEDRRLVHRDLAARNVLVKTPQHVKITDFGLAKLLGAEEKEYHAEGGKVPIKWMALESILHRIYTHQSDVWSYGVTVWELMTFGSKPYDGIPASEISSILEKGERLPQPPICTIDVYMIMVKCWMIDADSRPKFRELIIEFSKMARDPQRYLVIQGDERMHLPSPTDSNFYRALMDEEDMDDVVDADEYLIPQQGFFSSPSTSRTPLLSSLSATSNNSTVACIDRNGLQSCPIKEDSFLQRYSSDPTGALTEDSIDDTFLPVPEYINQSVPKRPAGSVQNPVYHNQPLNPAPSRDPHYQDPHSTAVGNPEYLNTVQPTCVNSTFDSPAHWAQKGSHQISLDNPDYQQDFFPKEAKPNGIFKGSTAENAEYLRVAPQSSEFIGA
# Chain of Epidermal growth factor receptor (Homo sapiens), P00533 [L861Q] (P00533 whole entry L861Q): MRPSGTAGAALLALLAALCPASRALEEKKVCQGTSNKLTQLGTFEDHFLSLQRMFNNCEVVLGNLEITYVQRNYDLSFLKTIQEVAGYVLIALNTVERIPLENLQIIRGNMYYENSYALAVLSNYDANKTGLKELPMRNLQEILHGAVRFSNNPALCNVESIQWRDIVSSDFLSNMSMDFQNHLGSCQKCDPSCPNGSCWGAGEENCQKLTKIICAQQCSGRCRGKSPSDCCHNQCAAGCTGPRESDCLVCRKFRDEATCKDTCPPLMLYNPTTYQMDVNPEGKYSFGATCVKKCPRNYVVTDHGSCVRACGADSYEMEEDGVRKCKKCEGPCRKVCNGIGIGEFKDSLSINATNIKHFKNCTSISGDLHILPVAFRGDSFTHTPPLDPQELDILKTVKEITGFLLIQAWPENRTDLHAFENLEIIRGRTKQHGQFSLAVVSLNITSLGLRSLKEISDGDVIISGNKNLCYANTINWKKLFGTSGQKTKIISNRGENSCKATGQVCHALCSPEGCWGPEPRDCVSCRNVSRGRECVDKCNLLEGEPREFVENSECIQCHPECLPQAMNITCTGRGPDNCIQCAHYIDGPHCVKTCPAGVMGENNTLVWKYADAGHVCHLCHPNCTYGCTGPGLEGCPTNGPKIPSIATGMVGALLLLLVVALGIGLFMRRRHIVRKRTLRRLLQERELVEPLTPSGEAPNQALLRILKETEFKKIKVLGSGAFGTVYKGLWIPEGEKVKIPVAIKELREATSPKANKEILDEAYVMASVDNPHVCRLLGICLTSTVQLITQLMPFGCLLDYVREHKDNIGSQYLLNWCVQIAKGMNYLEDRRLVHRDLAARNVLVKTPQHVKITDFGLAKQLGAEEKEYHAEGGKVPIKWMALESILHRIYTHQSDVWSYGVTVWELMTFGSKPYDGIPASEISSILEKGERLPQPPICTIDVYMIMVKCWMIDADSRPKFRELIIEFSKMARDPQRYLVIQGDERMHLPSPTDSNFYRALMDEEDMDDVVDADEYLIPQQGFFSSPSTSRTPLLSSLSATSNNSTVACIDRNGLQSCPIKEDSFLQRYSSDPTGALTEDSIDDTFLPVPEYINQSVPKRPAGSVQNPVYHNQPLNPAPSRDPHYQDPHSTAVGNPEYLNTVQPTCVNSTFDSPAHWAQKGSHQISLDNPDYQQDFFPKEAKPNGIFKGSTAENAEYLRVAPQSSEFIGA
# Chain of Epidermal growth factor receptor (Homo sapiens), P00533 [L858R] (P00533 whole entry L858R): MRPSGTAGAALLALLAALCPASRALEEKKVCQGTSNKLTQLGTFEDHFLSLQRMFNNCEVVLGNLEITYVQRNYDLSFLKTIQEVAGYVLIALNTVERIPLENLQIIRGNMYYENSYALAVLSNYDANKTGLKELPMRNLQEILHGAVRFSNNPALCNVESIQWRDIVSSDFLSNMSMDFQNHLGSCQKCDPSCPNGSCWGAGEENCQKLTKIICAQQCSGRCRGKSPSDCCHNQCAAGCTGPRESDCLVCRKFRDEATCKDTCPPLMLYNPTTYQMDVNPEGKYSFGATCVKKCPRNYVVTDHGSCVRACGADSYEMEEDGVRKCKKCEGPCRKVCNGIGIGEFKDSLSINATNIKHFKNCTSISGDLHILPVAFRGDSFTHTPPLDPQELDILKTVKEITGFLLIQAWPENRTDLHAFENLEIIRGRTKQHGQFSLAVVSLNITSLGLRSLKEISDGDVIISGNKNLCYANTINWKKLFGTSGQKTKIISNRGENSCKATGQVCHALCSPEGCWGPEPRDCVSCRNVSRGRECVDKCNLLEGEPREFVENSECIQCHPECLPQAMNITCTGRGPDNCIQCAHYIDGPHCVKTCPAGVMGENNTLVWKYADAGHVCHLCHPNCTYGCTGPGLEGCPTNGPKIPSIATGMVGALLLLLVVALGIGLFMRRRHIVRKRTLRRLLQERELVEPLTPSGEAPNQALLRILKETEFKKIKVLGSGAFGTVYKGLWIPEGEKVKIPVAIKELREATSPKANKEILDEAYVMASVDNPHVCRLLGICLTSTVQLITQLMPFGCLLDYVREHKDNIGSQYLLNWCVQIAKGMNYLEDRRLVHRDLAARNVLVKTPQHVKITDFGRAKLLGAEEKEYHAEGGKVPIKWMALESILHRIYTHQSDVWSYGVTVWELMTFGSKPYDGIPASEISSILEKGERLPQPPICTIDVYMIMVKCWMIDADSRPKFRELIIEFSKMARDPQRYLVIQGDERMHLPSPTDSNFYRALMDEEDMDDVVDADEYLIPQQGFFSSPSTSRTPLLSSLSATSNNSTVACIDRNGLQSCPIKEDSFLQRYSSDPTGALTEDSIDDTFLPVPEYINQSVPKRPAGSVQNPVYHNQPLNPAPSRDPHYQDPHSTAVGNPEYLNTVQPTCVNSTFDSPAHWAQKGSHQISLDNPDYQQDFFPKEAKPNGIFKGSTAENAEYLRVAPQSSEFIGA
Structure (SMILES),inhibition [1] [%],inhibition [2] [%],inhibition [3] [%],inhibition [4] [%],inhibition [5] [%],inhibition [6] [%],inhibition [7] [%],inhibition [8] [%],inhibition [9] [%],inhibition [10] [%]
CCc1ccc(Oc2nccc(-c3c(-c4ccc(F)cc4)ncn3C3CCNCC3)n2)cc1,10.3,1.91,3.52,2.21,7.66,3.05,15.9,1.97,5.92,0.57
O=C1Nc2ccc(I)cc2C1=Cc1cc(Br)c(O)c(Br)c1,4.94,1.45,3.44,2.85,-1.18,-1.9,2.8,2.43,3.74,0.08
NC(=O)Cc1ccccc1Oc1nccc(-c2c(-c3ccc(F)cc3)ncn2C2CCNCC2)n1,0.29,0.48,0.75,2.22,4.51,2.34,8.03,1.25,-0.04,0.99
N#Cc1ccc(Oc2nccc(-c3c(-c4ccc(F)cc4)ncn3C3CCNCC3)n2)cc1,0.87,6.23,6.42,-1.1,2.76,-0.31,7.36,3.45,3.57,1.89
Clc1ccc(CNc2nccc(-c3cnn4ncccc34)n2)cc1,2.58,1.86,4.61,0.75,3.24,3.13,5.2,-1.04,0.71,0.11
Fc1ccc(-c2nc3n(c2-c2ccncc2)CCS3)cc1,4.61,2.36,4.83,0.92,3.39,5.61,14.5,2.5,1.57,1.65
COc1cccc(-n2cnc3c(N/N=C/c4ccncc4)ncnc32)c1,7.17,-0.19,1.99,2.02,8.31,5.72,30.8,1.61,10.6,-0.92
NS(=O)(=O)c1ccc(N/N=C2\C(=O)Nc3ccc(C(=O)NCCCn4ccnc4)cc32)cc1,6.51,0.72,1.93,3.44,5.59,0.2,6.95,1.73,5.08,2.53
COc1ccc(C2=C(N3CCc4ccccc43)C(=O)NC2=O)cc1,9.3,1.75,1.87,1.18,3.59,7.35,7.13,4.49,6.05,3.62
CCN(CC)Cc1ccc(Nc2nccc(-c3cnn4ncccc34)n2)cc1,8.18,1.64,4.24,-1.99,-1.76,-0.85,-1.39,1.51,1.54,0.54
C#Cc1cccc(Nc2ncnc3ccc(OCCCCNCCS(C)(=O)=O)cc23)c1,8.24,4.72,9.88,75.9,85.4,96.8,97.7,91.7,97.6,3.8
CN(c1ccc(NC(=O)Nc2c(Cl)cccc2Cl)cc1)c1ccnc(Nc2cccc(CS(C)(=O)=O)c2)n1,19.5,11.1,26.9,2.38,5.8,1.91,8.57,4.35,7.45,1.27
C[C@@H](Oc1cc(-n2cnc3ccc(OCC4CCN(C)CC4)cc32)sc1C(N)=O)c1ccccc1Cl,3.59,2.64,8.53,3.04,3.73,4.5,19.8,1.43,5.89,1.15
CN1CCN(CCCNc2nc3ccc(Oc4ccc(NC(=O)Nc5cc(C(F)(F)F)ccc5F)cc4)cc3[nH]2)CC1,-3.31,73.9,83.6,-3.44,0.24,1,0.13,0.67,-4.02,0.51
O=C(Nc1n[nH]c2cc(-c3ccccc3)ccc12)C1CC1,4.74,1.43,5.94,3.06,6.49,2.84,5.13,4.05,0.82,2.65
COc1cc(N2CCN(C(C)C)CC2)ccc1Nc1nc(Nc2ccc(F)cc2C(=O)NC[C@@H](O)CO)c2cc[nH]c2n1,6.92,0.31,1.21,-0.53,0.84,0.89,11.2,5.68,8.58,4.54
O=C(Nc1n[nH]c2nc(-c3ccco3)ccc12)C1CC1,4.82,5.94,7.53,2.44,4.53,-0.69,4.35,1.04,1.77,0.31

Structure (SMILES),inhibition [1] [%],inhibition [2] [%],inhibition [3] [%],inhibition [4] [%],inhibition [5] [%],inhibition [6] [%],inhibition [7] [%],inhibition [8] [%],inhibition [9] [%],inhibition [10] [%]
COc1cc(Nc2ncc3c(C)nc(-c4cccc(Oc5ccccc5)c4)n3n2)cc(OC)c1OC,0.83,1.95,0.6,-0.83,3.44,2.38,1.65,0.98,-0.89,1.28
NCc1ccc(-n2c(-c3nonc3N)nc3cnccc32)cc1,1.46,2.78,3.01,1.73,1.72,3.13,1.55,2.5,2.02,3.36
COc1cc2ncn(-c3cc(OCc4cccs4)c(C(N)=O)s3)c2cc1OC,9.5,3.95,4.63,-1.17,1.76,4.34,18.5,2.87,7.86,1.54
COc1cccc(/C=N/Nc2ncnc3c2cnn3-c2cccc(OC)c2)c1,3.91,1.34,2.5,1.31,2.97,2.05,8.79,1.95,4.05,0.54
C[C@@H](Oc1cc(-n2cnc3ccc(OC4CCN(C)CC4)cc32)sc1C(N)=O)c1ccccc1Cl,5.07,1.72,4.56,0.49,3.58,1.45,3.56,2.71,4.46,0.91
Nc1nccc(-c2c(-c3ccc(F)cc3)ncn2C2CCC(O)CC2)n1 (stereo not given),-0.86,-0.26,13.3,4.04,35.7,18.4,76.8,4.44,33.2,-1.86
CN(C)c1ccc2c(c1)/C(=C/Nc1ccc(S(N)(=O)=O)cc1)C(=O)N2,0.76,1.03,2.54,9.33,11.9,1.25,5.83,1.24,2.51,0.31
O=C(NCC1CC1)c1ccc(-c2cccc(C(=O)NC3CC3)c2)cc1,-3.57,4.92,7.61,1.39,0.85,2.42,-2.6,-0.16,-2.26,0.88
CCS(=O)(=O)c1ccc(OC)c(Nc2ncc(-c3cccc(-c4ccccc4F)c3)o2)c1,4.82,4.99,30.8,4.07,23.3,14.1,62.1,4.78,24.4,-1.94
Fc1ccc(-c2ncn(CCCN3CCOCC3)c2-c2ccncc2)cc1,-6.18,0.11,-0.13,0.44,1.09,-0.51,-2.87,-1.64,-2.82,-1.82
Cc1ccc(NC(=O)c2ccoc2)cc1-c1ccc(C(=O)NCC2CC2)cc1,0.18,1.48,2.43,3.14,6.36,3.23,1,0.74,0.37,1.63
FC(F)(F)c1cccc(Nc2nccc(-c3cnn4nc(-c5ccccc5)ccc34)n2)c1,1.44,0.05,2.08,-0.78,0.92,-0.7,-0.57,1.2,0.07,1.28
NS(=O)(=O)c1ccc(N/N=C2\C(=O)Nc3ccc(-c4cnco4)cc32)cc1,4.17,1.59,2.15,9.52,12.9,2.54,6.44,2.45,4.95,0.19
NC(=O)c1ccc(Oc2nccc(-c3c(-c4ccc(F)cc4)ncn3C3CCNCC3)n2)cc1,4.26,0.13,0.3,0.48,1.21,3.13,2.9,2.71,5.43,2.31
Cc1ccc(C(=O)NC2CCC2)cc1-c1ccc(C(=O)NCC2CC2)cc1,0.62,0.33,1.1,10.4,7.15,3.77,4.05,4.21,4.15,1.73
c1ccc(-c2n[nH]cc2-c2ccnc(-c3ccc(OCCN4CCOCC4)cc3)c2)nc1,-4.36,7.59,7.75,3.33,6.67,-2.03,-1.71,-0.15,-2.39,-0.02
COc1ccc(-c2ccc3c(NC(=O)C4CC4)n[nH]c3n2)cc1,4.87,0.86,0.84,0.14,0.71,-1.64,3.91,-0.19,2.45,-0.2
